# Experimental data from article PMC12529666, “Dysregulation of AGO2-miRNA dynamics underlies the AGO2-associated Lessel–Kreienkamp syndrome”.
# B1: ATGTTTTA (ssRNA)
# RNA 1: GAGUUCUACAGUCCGACGAUCCCAACAUGUUUUACACCUGGAAUUCUCGGGUGCCAA
# RNA 2: UGGAGUGUGACAAUGGUGUUUG
# DNA 1: GATCGTCGGACTGTAGAACTC
# DNA 2: TTGGCACCCGAGAATTCCA
# modifications: constant regions annealed to DNA blockers; guide miR-122 5' phosphate
# B2: ACGCTCTG (ssRNA)
# RNA 1: GAGUUCUACAGUCCGACGAUCCCAACACGCUCUGCACCUGGAAUUCUCGGGUGCCAA
# RNA 2: UGGAGUGUGACAAUGGUGUUUG
# DNA 1: GATCGTCGGACTGTAGAACTC
# DNA 2: TTGGCACCCGAGAATTCCA
# modifications: constant regions annealed to DNA blockers; guide miR-122 5' phosphate
# B3: GTGCCCCA (ssRNA)
# RNA 1: GAGUUCUACAGUCCGACGAUCCCAACGUGCCCCACACCUGGAAUUCUCGGGUGCCAA
# RNA 2: UGGAGUGUGACAAUGGUGUUUG
# DNA 1: GATCGTCGGACTGTAGAACTC
# DNA 2: TTGGCACCCGAGAATTCCA
# modifications: constant regions annealed to DNA blockers; guide miR-122 5' phosphate
# B4: GCGTTCCA (ssRNA)
# RNA 1: GAGUUCUACAGUCCGACGAUCCCAACGCGUUCCACACCUGGAAUUCUCGGGUGCCAA
# RNA 2: UGGAGUGUGACAAUGGUGUUUG
# DNA 1: GATCGTCGGACTGTAGAACTC
# DNA 2: TTGGCACCCGAGAATTCCA
# modifications: constant regions annealed to DNA blockers; guide miR-122 5' phosphate
# B5: ATACTCCA (ssRNA)
# RNA 1: GAGUUCUACAGUCCGACGAUCCCAACAUACUCCACACCUGGAAUUCUCGGGUGCCAA
# RNA 2: UGGAGUGUGACAAUGGUGUUUG
# DNA 1: GATCGTCGGACTGTAGAACTC
# DNA 2: TTGGCACCCGAGAATTCCA
# modifications: constant regions annealed to DNA blockers; guide miR-122 5' phosphate
# B6: GCGCCCCA (ssRNA)
# RNA 1: GAGUUCUACAGUCCGACGAUCCCAACGCGCCCCACACCUGGAAUUCUCGGGUGCCAA
# RNA 2: UGGAGUGUGACAAUGGUGUUUG
# DNA 1: GATCGTCGGACTGTAGAACTC
# DNA 2: TTGGCACCCGAGAATTCCA
# modifications: constant regions annealed to DNA blockers; guide miR-122 5' phosphate
# B7: GCGCCCCG (ssRNA)
# RNA 1: GAGUUCUACAGUCCGACGAUCCCAACGCGCCCCGCACCUGGAAUUCUCGGGUGCCAA
# RNA 2: UGGAGUGUGACAAUGGUGUUUG
# DNA 1: GATCGTCGGACTGTAGAACTC
# DNA 2: TTGGCACCCGAGAATTCCA
# modifications: constant regions annealed to DNA blockers; guide miR-122 5' phosphate
# B8: ACACTCTG (ssRNA)
# RNA 1: GAGUUCUACAGUCCGACGAUCCCAACACACUCUGCACCUGGAAUUCUCGGGUGCCAA
# RNA 2: UGGAGUGUGACAAUGGUGUUUG
# DNA 1: GATCGTCGGACTGTAGAACTC
# DNA 2: TTGGCACCCGAGAATTCCA
# modifications: constant regions annealed to DNA blockers; guide miR-122 5' phosphate
# B9: GCGCTTCA (ssRNA)
# RNA 1: GAGUUCUACAGUCCGACGAUCCCAACGCGCUUCACACCUGGAAUUCUCGGGUGCCAA
# RNA 2: UGGAGUGUGACAAUGGUGUUUG
# DNA 1: GATCGTCGGACTGTAGAACTC
# DNA 2: TTGGCACCCGAGAATTCCA
# modifications: constant regions annealed to DNA blockers; guide miR-122 5' phosphate
# B10: GTGTCTTA (ssRNA)
# RNA 1: GAGUUCUACAGUCCGACGAUCCCAACGUGUCUUACACCUGGAAUUCUCGGGUGCCAA
# RNA 2: UGGAGUGUGACAAUGGUGUUUG
# DNA 1: GATCGTCGGACTGTAGAACTC
# DNA 2: TTGGCACCCGAGAATTCCA
# modifications: constant regions annealed to DNA blockers; guide miR-122 5' phosphate
# B11: GTGCCTCA (ssRNA)
# RNA 1: GAGUUCUACAGUCCGACGAUCCCAACGUGCCUCACACCUGGAAUUCUCGGGUGCCAA
# RNA 2: UGGAGUGUGACAAUGGUGUUUG
# DNA 1: GATCGTCGGACTGTAGAACTC
# DNA 2: TTGGCACCCGAGAATTCCA
# modifications: constant regions annealed to DNA blockers; guide miR-122 5' phosphate
# B12: ACGTTTTA (ssRNA)
# RNA 1: GAGUUCUACAGUCCGACGAUCCCAACACGUUUUACACCUGGAAUUCUCGGGUGCCAA
# RNA 2: UGGAGUGUGACAAUGGUGUUUG
# DNA 1: GATCGTCGGACTGTAGAACTC
# DNA 2: TTGGCACCCGAGAATTCCA
# modifications: constant regions annealed to DNA blockers; guide miR-122 5' phosphate
# B13: ACACCTTG (ssRNA)
# RNA 1: GAGUUCUACAGUCCGACGAUCCCAACACACCUUGCACCUGGAAUUCUCGGGUGCCAA
# RNA 2: UGGAGUGUGACAAUGGUGUUUG
# DNA 1: GATCGTCGGACTGTAGAACTC
# DNA 2: TTGGCACCCGAGAATTCCA
# modifications: constant regions annealed to DNA blockers; guide miR-122 5' phosphate
# B14: GTGTCTCA (ssRNA)
# RNA 1: GAGUUCUACAGUCCGACGAUCCCAACGUGUCUCACACCUGGAAUUCUCGGGUGCCAA
# RNA 2: UGGAGUGUGACAAUGGUGUUUG
# DNA 1: GATCGTCGGACTGTAGAACTC
# DNA 2: TTGGCACCCGAGAATTCCA
# modifications: constant regions annealed to DNA blockers; guide miR-122 5' phosphate
# B15: ACGTCTTA (ssRNA)
# RNA 1: GAGUUCUACAGUCCGACGAUCCCAACACGUCUUACACCUGGAAUUCUCGGGUGCCAA
# RNA 2: UGGAGUGUGACAAUGGUGUUUG
# DNA 1: GATCGTCGGACTGTAGAACTC
# DNA 2: TTGGCACCCGAGAATTCCA
# modifications: constant regions annealed to DNA blockers; guide miR-122 5' phosphate
# B16: ATATCCCA (ssRNA)
# RNA 1: GAGUUCUACAGUCCGACGAUCCCAACAUAUCCCACACCUGGAAUUCUCGGGUGCCAA
# RNA 2: UGGAGUGUGACAAUGGUGUUUG
# DNA 1: GATCGTCGGACTGTAGAACTC
# DNA 2: TTGGCACCCGAGAATTCCA
# modifications: constant regions annealed to DNA blockers; guide miR-122 5' phosphate
# B17: GTGCTCTG (ssRNA)
# RNA 1: GAGUUCUACAGUCCGACGAUCCCAACGUGCUCUGCACCUGGAAUUCUCGGGUGCCAA
# RNA 2: UGGAGUGUGACAAUGGUGUUUG
# DNA 1: GATCGTCGGACTGTAGAACTC
# DNA 2: TTGGCACCCGAGAATTCCA
# modifications: constant regions annealed to DNA blockers; guide miR-122 5' phosphate
# B18: ACGCCCTA (ssRNA)
# RNA 1: GAGUUCUACAGUCCGACGAUCCCAACACGCCCUACACCUGGAAUUCUCGGGUGCCAA
# RNA 2: UGGAGUGUGACAAUGGUGUUUG
# DNA 1: GATCGTCGGACTGTAGAACTC
# DNA 2: TTGGCACCCGAGAATTCCA
# modifications: constant regions annealed to DNA blockers; guide miR-122 5' phosphate
# B19: ATGCCCCA (ssRNA)
# RNA 1: GAGUUCUACAGUCCGACGAUCCCAACAUGCCCCACACCUGGAAUUCUCGGGUGCCAA
# RNA 2: UGGAGUGUGACAAUGGUGUUUG
# DNA 1: GATCGTCGGACTGTAGAACTC
# DNA 2: TTGGCACCCGAGAATTCCA
# modifications: constant regions annealed to DNA blockers; guide miR-122 5' phosphate
# B20: ACGTCCTA (ssRNA)
# RNA 1: GAGUUCUACAGUCCGACGAUCCCAACACGUCCUACACCUGGAAUUCUCGGGUGCCAA
# RNA 2: UGGAGUGUGACAAUGGUGUUUG
# DNA 1: GATCGTCGGACTGTAGAACTC
# DNA 2: TTGGCACCCGAGAATTCCA
# modifications: constant regions annealed to DNA blockers; guide miR-122 5' phosphate
# Target: AGO2 WT (phosphosite mutant background) (Homo sapiens, UniProt Q9UKV8 1-859, S387D;S824A;S828D;S831D;S834A)
# Assay: RNA Bind-n-Seq (nitrocellulose filter binding and sequencing); miR-122 guide loaded in AGO2; 60 min incubation; 30 mM Tris pH 8.0, 100 mM potassium acetate, 2 mM magnesium acetate, 0.5 mM TCEP, 0.005% NP-40, 0.01 mg/ml yeast tRNA; 3 nM AGO2-miR-122, 100 nM RNA library; 60; high values mean tight binding
# Details: protein: recombinant; tags: His6 (N-terminal, pFastBac HTA)
# Summary of the method: (§1)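 His-tagged AGO2 was expressed in Sf9 insect cells by baculovirus, loaded with a synthetic guide RNA, and purified by Ni-NTA and a biotinylated capture oligo. Bound RNA was extracted, reverse-transcribed, barcode-amplified and Illumina-sequenced. Fold enrichment is each sequence's read fraction divided by its input-library read fraction.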
# Chain of AGO2 WT (phosphosite mutant background) (Q9UKV8 whole entry S387D/S824A/S828D/S831D/S834A): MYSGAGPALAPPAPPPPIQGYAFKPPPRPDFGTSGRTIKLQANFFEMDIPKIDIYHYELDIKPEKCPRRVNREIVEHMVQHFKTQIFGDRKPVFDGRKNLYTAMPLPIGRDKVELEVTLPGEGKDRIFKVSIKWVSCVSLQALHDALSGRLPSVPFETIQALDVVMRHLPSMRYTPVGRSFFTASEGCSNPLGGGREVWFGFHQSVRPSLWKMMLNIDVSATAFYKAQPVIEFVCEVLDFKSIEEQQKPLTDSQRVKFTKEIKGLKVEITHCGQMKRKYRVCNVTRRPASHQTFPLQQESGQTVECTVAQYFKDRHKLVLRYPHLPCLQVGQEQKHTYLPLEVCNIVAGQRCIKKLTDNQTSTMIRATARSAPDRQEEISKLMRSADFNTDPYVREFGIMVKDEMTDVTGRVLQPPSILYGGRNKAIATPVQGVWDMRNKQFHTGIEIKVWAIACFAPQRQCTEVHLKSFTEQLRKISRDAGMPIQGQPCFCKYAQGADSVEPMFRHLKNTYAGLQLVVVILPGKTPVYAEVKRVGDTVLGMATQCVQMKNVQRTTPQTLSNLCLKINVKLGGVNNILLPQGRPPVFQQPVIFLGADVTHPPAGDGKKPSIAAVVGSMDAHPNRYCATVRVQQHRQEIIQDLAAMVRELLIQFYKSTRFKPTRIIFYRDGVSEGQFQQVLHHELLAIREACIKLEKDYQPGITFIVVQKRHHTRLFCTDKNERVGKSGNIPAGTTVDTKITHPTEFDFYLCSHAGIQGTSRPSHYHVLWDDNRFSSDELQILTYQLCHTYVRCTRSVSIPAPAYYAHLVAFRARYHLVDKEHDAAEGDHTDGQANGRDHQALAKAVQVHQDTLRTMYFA
row,Binder,binding signal
1,B1,0.12 fold enrichment over input
2,B2,0.132 fold enrichment over input
3,B3,0.123 fold enrichment over input
4,B5,1.32 fold enrichment over input
5,B7,0.12 fold enrichment over input
6,B8,0.933 fold enrichment over input
7,B9,0.123 fold enrichment over input
8,B11,0.122 fold enrichment over input
9,B14,0.126 fold enrichment over input
10,B15,0.13 fold enrichment over input
11,B17,0.123 fold enrichment over input

# Target: AGO2 L192P (Homo sapiens, UniProt Q9UKV8 1-859, L192P;S387D;S824A;S828D;S831D;S834A)
# Assay: as above
# Details: protein: recombinant; tags: His6 (N-terminal, pFastBac HTA)
# Summary of the method: as §1
# Chain of AGO2 L192P (Q9UKV8 whole entry L192P/S387D/S824A/S828D/S831D/S834A): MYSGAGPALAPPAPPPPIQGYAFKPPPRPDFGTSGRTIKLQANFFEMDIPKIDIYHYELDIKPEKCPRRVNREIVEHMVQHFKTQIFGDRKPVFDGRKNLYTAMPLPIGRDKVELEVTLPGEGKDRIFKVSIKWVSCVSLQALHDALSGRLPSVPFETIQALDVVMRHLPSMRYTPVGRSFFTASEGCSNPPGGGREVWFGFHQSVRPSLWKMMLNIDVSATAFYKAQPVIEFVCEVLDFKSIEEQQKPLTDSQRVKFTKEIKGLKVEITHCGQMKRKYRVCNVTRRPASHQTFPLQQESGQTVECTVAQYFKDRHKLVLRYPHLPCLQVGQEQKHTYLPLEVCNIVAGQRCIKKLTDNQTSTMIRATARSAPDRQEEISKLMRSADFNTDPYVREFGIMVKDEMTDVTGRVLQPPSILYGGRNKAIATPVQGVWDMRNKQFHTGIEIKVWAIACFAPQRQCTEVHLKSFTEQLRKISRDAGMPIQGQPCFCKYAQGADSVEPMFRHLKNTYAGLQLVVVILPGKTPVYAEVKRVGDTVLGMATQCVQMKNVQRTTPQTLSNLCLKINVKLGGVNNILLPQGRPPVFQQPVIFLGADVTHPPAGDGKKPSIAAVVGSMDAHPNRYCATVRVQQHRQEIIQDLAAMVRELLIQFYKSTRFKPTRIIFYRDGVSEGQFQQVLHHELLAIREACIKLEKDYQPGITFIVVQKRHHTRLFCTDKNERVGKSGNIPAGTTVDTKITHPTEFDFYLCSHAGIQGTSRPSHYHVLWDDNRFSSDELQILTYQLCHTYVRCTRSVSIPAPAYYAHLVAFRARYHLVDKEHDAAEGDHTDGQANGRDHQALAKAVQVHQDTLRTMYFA
row,Binder,binding signal
1,B1,0.492 fold enrichment over input
2,B2,0.394 fold enrichment over input
3,B3,0.464 fold enrichment over input
4,B4,0.477 fold enrichment over input
5,B5,4.64 fold enrichment over input
6,B6,0.498 fold enrichment over input
7,B7,0.438 fold enrichment over input
8,B8,0.807 fold enrichment over input
9,B9,0.498 fold enrichment over input
10,B10,0.461 fold enrichment over input
11,B11,0.533 fold enrichment over input
12,B12,0.447 fold enrichment over input
13,B13,0.422 fold enrichment over input
14,B14,0.486 fold enrichment over input
15,B15,0.525 fold enrichment over input
16,B16,0.464 fold enrichment over input
17,B17,0.483 fold enrichment over input
18,B18,0.505 fold enrichment over input
19,B19,0.494 fold enrichment over input
20,B20,0.475 fold enrichment over input

# Target: AGO2 A367P (Homo sapiens, UniProt Q9UKV8 1-859, A367P;S387D;S824A;S828D;S831D;S834A)
# Assay: as above
# Details: protein: recombinant; tags: His6 (N-terminal, pFastBac HTA)
# Summary of the method: as §1
# Chain of AGO2 A367P (Q9UKV8 whole entry A367P/S387D/S824A/S828D/S831D/S834A): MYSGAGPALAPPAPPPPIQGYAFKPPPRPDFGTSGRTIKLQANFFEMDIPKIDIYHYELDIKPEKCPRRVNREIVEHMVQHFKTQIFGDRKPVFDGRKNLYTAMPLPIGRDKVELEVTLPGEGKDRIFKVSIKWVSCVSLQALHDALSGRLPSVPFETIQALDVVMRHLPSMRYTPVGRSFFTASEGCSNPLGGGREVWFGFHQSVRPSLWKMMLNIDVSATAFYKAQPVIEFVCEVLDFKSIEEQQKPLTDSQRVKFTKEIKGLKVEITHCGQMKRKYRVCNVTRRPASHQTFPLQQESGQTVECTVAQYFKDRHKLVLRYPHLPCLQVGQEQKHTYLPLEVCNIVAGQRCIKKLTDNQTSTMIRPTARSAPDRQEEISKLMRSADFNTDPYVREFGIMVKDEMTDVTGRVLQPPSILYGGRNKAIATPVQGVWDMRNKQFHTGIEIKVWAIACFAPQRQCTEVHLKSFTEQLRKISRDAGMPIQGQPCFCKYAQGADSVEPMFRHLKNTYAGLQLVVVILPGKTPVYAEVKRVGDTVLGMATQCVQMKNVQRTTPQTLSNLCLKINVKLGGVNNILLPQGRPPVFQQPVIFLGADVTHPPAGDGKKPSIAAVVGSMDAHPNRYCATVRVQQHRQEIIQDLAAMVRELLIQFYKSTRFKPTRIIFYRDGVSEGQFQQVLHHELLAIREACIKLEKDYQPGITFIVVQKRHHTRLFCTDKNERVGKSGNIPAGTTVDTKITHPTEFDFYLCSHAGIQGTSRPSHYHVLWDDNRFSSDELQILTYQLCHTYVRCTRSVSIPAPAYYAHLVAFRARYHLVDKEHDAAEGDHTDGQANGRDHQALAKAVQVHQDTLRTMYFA
row,Binder,binding signal
1,B1,0.247 fold enrichment over input
2,B2,0.169 fold enrichment over input
3,B3,0.227 fold enrichment over input
4,B4,0.187 fold enrichment over input
5,B5,6.04 fold enrichment over input
6,B6,0.192 fold enrichment over input
7,B7,0.18 fold enrichment over input
8,B8,0.794 fold enrichment over input
9,B9,0.238 fold enrichment over input
10,B10,0.173 fold enrichment over input
11,B11,0.232 fold enrichment over input
12,B12,0.21 fold enrichment over input
13,B13,0.169 fold enrichment over input
14,B14,0.222 fold enrichment over input
15,B15,0.269 fold enrichment over input
16,B16,0.195 fold enrichment over input
17,B17,0.182 fold enrichment over input
18,B18,0.194 fold enrichment over input
19,B19,0.191 fold enrichment over input
20,B20,0.205 fold enrichment over input

# Target: AGO2 T357M (Homo sapiens, UniProt Q9UKV8 1-859, T357M;S387D;S824A;S828D;S831D;S834A)
# Assay: as above
# Details: protein: recombinant; tags: His6 (N-terminal, pFastBac HTA)
# Summary of the method: as §1
# Chain of AGO2 T357M (Q9UKV8 whole entry T357M/S387D/S824A/S828D/S831D/S834A): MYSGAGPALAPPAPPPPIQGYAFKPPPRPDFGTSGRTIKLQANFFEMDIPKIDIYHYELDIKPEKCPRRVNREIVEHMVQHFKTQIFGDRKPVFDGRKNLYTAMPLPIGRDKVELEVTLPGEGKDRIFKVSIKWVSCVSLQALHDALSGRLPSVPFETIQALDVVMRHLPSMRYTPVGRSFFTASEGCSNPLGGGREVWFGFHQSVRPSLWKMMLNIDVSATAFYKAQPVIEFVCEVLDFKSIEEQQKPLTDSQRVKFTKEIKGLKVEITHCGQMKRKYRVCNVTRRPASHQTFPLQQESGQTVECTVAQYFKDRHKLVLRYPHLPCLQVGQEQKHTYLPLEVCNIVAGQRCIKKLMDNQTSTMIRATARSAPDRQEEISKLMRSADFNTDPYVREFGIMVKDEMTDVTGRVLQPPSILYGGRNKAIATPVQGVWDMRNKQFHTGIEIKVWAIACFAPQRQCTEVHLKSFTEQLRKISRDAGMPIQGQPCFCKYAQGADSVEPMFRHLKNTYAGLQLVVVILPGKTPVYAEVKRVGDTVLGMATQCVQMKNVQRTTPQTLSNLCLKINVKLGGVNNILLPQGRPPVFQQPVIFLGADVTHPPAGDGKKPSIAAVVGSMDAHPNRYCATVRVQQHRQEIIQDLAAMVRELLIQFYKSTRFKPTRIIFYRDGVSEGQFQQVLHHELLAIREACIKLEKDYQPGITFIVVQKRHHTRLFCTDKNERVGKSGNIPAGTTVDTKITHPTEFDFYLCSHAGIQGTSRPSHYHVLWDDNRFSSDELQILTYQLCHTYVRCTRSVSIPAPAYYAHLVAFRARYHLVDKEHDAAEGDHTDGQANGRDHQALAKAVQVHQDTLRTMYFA
row,Binder,binding signal
1,B1,0.607 fold enrichment over input
2,B2,0.539 fold enrichment over input
3,B3,0.677 fold enrichment over input
4,B4,0.592 fold enrichment over input
5,B5,1.16 fold enrichment over input
6,B6,0.741 fold enrichment over input
7,B7,0.745 fold enrichment over input
8,B8,0.868 fold enrichment over input
9,B9,0.703 fold enrichment over input
10,B10,0.599 fold enrichment over input
11,B11,0.687 fold enrichment over input
12,B12,0.571 fold enrichment over input
13,B13,0.452 fold enrichment over input
14,B14,0.585 fold enrichment over input
15,B15,0.643 fold enrichment over input
16,B16,0.568 fold enrichment over input
17,B17,0.67 fold enrichment over input
18,B18,0.681 fold enrichment over input
19,B19,0.652 fold enrichment over input
20,B20,0.603 fold enrichment over input

# Target: AGO2 F182del (Homo sapiens, UniProt Q9UKV8 1-859, S387D;S824A;S828D;S831D;S834A;del182-182)
# Assay: as above
# Details: protein: recombinant; tags: His6 (N-terminal, pFastBac HTA)
# Summary of the method: as §1
# Chain of AGO2 F182del (Q9UKV8 other isoform, or with tags, fused parts or gaps S387D;S824A;S828D;S831D;S834A;del182-182): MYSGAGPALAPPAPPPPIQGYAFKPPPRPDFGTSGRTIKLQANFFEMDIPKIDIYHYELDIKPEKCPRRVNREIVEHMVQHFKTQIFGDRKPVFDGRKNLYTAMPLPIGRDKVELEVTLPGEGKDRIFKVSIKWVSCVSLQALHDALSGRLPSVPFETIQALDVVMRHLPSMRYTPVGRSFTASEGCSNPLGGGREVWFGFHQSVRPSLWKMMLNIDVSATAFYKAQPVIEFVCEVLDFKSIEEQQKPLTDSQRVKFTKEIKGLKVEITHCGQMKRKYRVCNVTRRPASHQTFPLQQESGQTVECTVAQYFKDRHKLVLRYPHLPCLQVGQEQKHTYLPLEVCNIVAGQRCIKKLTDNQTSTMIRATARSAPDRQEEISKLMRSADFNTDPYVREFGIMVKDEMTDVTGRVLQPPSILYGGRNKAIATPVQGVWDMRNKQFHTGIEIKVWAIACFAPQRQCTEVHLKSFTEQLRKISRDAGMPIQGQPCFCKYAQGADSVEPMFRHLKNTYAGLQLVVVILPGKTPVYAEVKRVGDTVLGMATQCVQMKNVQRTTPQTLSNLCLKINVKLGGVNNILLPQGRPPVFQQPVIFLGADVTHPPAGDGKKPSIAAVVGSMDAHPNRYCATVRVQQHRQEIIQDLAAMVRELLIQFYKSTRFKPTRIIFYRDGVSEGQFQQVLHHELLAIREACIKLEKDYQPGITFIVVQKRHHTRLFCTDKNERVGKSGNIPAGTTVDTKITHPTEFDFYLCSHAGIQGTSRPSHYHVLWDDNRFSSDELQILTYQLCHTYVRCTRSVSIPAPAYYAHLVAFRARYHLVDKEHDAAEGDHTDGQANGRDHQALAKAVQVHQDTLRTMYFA
row,Binder,binding signal
1,B1,0.21 fold enrichment over input
2,B2,0.149 fold enrichment over input
3,B3,0.158 fold enrichment over input
4,B4,0.161 fold enrichment over input
5,B5,8.59 fold enrichment over input
6,B8,2.4 fold enrichment over input
7,B9,0.289 fold enrichment over input
8,B11,0.326 fold enrichment over input
9,B12,0.204 fold enrichment over input
10,B13,0.318 fold enrichment over input
11,B14,0.387 fold enrichment over input
12,B15,0.333 fold enrichment over input
13,B16,0.249 fold enrichment over input
14,B19,0.191 fold enrichment over input
15,B20,0.187 fold enrichment over input
